We go through 40 compounds from PubChem BioAssay (EPA / NIEHS).

In general, AC50 refers to the midpoint of the concentration-response curve, whichever way the signal moves.

Results filed as inconclusive are left out. Activity calls are given as the source filed them. The calls were made as follows: active = hit-call score of the fitted dose curve at least 0.9, where 1 is the maximum; inconclusive = response in the unintended direction; inactive = score below 0.9.

The target of the experiment is Retinoic acid receptor RXR-alpha (Homo sapiens) (UniProt P19793). The experiment can be described thus: ATG_RXRa_TRANS: Attagene TRANS-FACTORIAL HepG2 Assay for human Retinoid X Receptor alpha (RXRa) (AID 2283012). The method, then: ATG_TRANS is a cell-based, multiplexed-readout assay that uses HepG2, a human liver cell line, with measurements taken at 24 hours after chemical dosing in a 24-well plate.ATG_RXRa_TRANS is one of 30 assay component(s) measured or calculated from the ATG_TRANS assay. It is designed to make measurements of mRNA induction, a form of inducible reporter, as detected with fluorescence intensity signals by Reverse transcription polymerase chain reaction (RT-PCR) and Capillary electrophoresis technology.Data from the assay component ATG_RXRa_TRANS was analyzed into 1 assay endpoint. This assay endpoint, ATG_RXRa_TRANS, was analyzed in the positive analysis fitting direction relative to DMSO as the negative control and baseline of activity. Using a type of inducible reporter, measures of mRNA for gain-of-signal activity can be used to understand the reporter gene at the transcription factor-level as they relate to the gene RXRA. Furthermore, this assay endpoint can be referred to as a primary readout, because this assay has produced multiple assay endpoints where this one serves a reporter gene function. To generalize the intended target to other relatable targets, this assay endpoint is annotated to the nuclear receptor intended target family, where the subfamily is non-steroidal.
Sequence of Retinoic acid receptor RXR-alpha (Homo sapiens) (P19793 whole entry, looked up): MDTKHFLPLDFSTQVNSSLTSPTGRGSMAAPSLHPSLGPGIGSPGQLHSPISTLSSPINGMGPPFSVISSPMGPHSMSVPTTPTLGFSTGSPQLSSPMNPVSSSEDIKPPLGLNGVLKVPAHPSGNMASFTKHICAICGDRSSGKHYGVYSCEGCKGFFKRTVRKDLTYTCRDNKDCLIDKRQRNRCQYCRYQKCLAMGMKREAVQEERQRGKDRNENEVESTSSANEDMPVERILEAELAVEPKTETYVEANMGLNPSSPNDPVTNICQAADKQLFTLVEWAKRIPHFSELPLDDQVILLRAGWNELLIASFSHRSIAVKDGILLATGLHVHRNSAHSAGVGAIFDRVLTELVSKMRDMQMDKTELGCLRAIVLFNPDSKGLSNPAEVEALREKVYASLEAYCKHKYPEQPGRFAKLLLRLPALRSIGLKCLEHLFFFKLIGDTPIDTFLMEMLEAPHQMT
Human liver HepG2 cells are transiently transfected with multiple reporter transcription units (MRTUs) in 6-well plates using FuGene 6 reagent (Roche; 3 ml FuGene/1 mg DNA). The MRTU constructs are regulated by a cis-regulating element (promoter). […] A major difference between the CIS and TRANS system is that in CIS activities of endogenous TFs are measured, whereas the TRANS assay evaluates changes in activities of exogenous, chimeric NR-Gal4 proteins. […] At the end of 24 hour incubation, total RNA was isolated using TriZol reagent (Invitrogen). The isolated RNA is then reverse-transcribed using oligo(dT) primer and Mo-MLV reverse transcriptase (Invitrogen) with DNAse I (Ambion) treatment for 30 min. The one-tenth of the produced cDNA was amplified by PCR using Taq DNA polymerase (Invitrogen) and two reporter sequence-specific primers. The PCR products were fluorescently labeled by primer extension with 6-arboxyfluorescein (6-FAM) 5'-labeled reporter sequence-specific primer (2 min at 95 C, 20 s at 68 C and 10 min at 72 C) and these products were digested with 5U of HpaI (New England Biolabs) for 2h at 37 C. The fragments were purified using Qiaquick PCR columns (Qiagen), analyzed on an ABI 3130xL genetic analyzer (Applied Biosystems) with peak positions identified by using a set of X-rhodamine (ROX)-labeled MapMarker1000 molecular weight standards (BioVentures). The raw capillary electrophoresis data was processed using Attagraph software (Attagene).
`CC(CN1c2ccccc2Sc2ccccc21)N(C)C` (stereo not given): the compound was classed as inactive. As to `O=C1CCCCCCCCCCCCCCO1`, the compound was classed as inactive. In the case of `C=CCOc1nc(OCC=C)nc(OCC=C)n1`, the outcome was inactive. In the case of `Cc1c(Cl)c(=O)oc2cc(O)ccc12`, the compound was classed as inactive.

Turning to `CC(=O)OCCOC(C)=O`, the compound was classed as inactive. Turning to `CCC(=O)/C=C/C1C(C)=CCCC1(C)C` (stereo not given), the compound was classed as inactive. With `N#Cc1ccccc1`, the outcome was inactive. The same measure, in the same setting: to `C[C@H]1C[C@H]2[C@@H]3CCC4=CC(=O)C=C[C@]4(C)[C@@]3(F)[C@@H](O)C[C@]2(C)[C@@]1(O)C(=O)COP(=O)(O)O` belongs “inactive”. Same read-out and setting: the result for `CCCCC/C=C/C=C/C=O` reads “inactive”; that for `N#Cc1ccc(CC(=NNC(=O)Nc2ccc(OC(F)(F)F)cc2)c2cccc(C(F)(F)F)c2)cc1`, “inactive”.

In the case of `CC(C)=CCCC(C)=CCCC(C)=CCO`, the AC50 is 100 µM (active). For `COc1nc(C)nc(N)n1`, the compound was called inactive. Regarding `CC(=O)c1c(C)cc(C(C)(C)C)cc1C`, the result was inactive. On to `COc1ccc(NC(=O)CC(C)=O)cc1`, for which the call was inactive. As for `O=Nc1ccc(Nc2ccccc2)cc1`, the result was inactive.

`Cc1ccc(C(=O)c2cc(O)c(O)c([N+](=O)[O-])c2)cc1`: the result was inactive. For `C=CC[N+](C)(C)CC=C`, the compound was called inactive. Turning to `N#Cc1nc(Cl)c(Cl)c(Cl)c1Cl`, the outcome was inactive. With `NCCCCCCN`, the outcome was inactive. The same measure, in the same setting: to `CC(C)C1CCC(O)CC1` (stereo not given) belongs “inactive”; to `COc1ccc(Cl)cc1C`, “inactive”; to `NC(=O)c1ccccc1Cl`, “inactive”. As to `Cc1ncc([N+](=O)[O-])n1C`, the call was inactive. Same read-out and setting: the result for `CN1[C@@H]2CC(OC(=O)[C@H](CO)c3ccccc3)C[C@H]1[C@@H]1O[C@@H]12` (stereo not given in full) reads “inactive”; that for `CCCCCCCCCCCCCCCC(=O)OC[C@H](O)[C@H]1OC(=O)C(O)=C1O`, “inactive”. Same read-out and setting: to `Clc1cccc(Cl)n1` belongs “inactive”; to `OCCOCCOCCOCCO`, “inactive”. Turning to `CCCCCCCCCCCCCC(=O)O`, the compound was classed as inactive. `CN(C)C(=N)N=C(N)N`: the compound was classed as inactive. Turning to `CCCCCCCCCCN`, the compound was called inactive. Turning to `C/C=C(\C)C(=O)OCc1ccccc1`, the compound was called inactive. Turning to `O=C(O)C[C@H](O)C[C@H](O)/C=C/c1c(C2CC2)nc2ccccc2c1-c1ccc(F)cc1`, the compound was called inactive. For `NNc1nc(-c2ccc(N)cc2)cs1`, the compound was classed as inactive. `Cc1ccc(C=O)s1`: the call was inactive. Consider `CCN(CC)c1ccc(C(=C2C=CC(=[N+](CC)CC)C=C2)c2ccc(S(=O)(=O)O)cc2S(=O)(=O)[O-])cc1`, for which the result was inactive. Turning to `CCC(=O)OCc1ccccc1`, the outcome was inactive. Take `CC(C)(C#N)c1cc(Cn2cncn2)cc(C(C)(C)C#N)c1`: the outcome was inactive. Same read-out and setting: the result for `C=C[Si](OCC)(OCC)OCC` reads “inactive”. Same read-out and setting: to `CCCc1ccccc1O` belongs “inactive”. The same measure, in the same setting: to `C[C@]12CC[C@H]3[C@@H](CCC4=CC(=O)CC[C@@]43C)[C@@H]1CC[C@@H]2C(=O)CO` belongs “inactive”.
